# The list is not random: actives were taken first. Their share in the collection is about 13%.
# Marburg entry inh: qHTS for inhibitors of binding or entry into cells for Marburg Virus | hit rate 1.8% among 300,000 | Marburg virus pseudotyped entry inhibition, cell reporter | AID 540276, 2011 | Potency, µM (titrated, usually from 37.8 µM), for inactives: top-dose activity change, negative = inhibition, usual class: inhibitors; calls by dose curve; tested in HEK293 cells; also: potency is read from the fitted curve at half-maximal effect; % is scaled to controls: 0 for no effect and ±100 for the full control effect
# FMDV inh: High Throughput Screening for Foot and Mouth Disease Virus Antivirals; FMDV antiviral cell-based qHTS; Potency, µM (highest dose often 57.9 µM), inactives show top-dose activity change, negative = inhibition, most hits filed as inhibitors; hit rate 1.2% among 410,000; AID 1159524, 2015; calls by dose curve; tested in HEK293T cells; also: read-out not given here; potency is read from the fitted curve at half-maximal effect; % is scaled to controls: 0 for no effect and ±100 for the full control effect; nearly all actives have a fitted effect of over 45% in size
# HCV inhibitor: qHTS Assay for Inhibitors of Hepatitis C Virus (HCV); Huh7.5.1 HCVcc-Cre infection, luciferase reporter, 44 h; Potency, µM (series often up to 41.8 µM), for the others: top-dose activity change, negative = inhibition, usual class: inhibitors; hit rate 3.4% among 340,000; AID 651820, 2012; active = well fitted inhibition curve with a large enough effect; inconclusive = small, poorly fitted or top-dose-only effect, or another doubt; inactive = no such curve, though single readings can be large or run the other way; also: potency is read from the fitted curve at half-maximal effect; % is scaled to controls: 0 for no effect and ±100 for the full control effect
#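 Cells (1,000/well) were plated 4 h before compound, then infected with HCVcc-Cre virus (~0.5 moi). After 44 h further culture, infection was read as luciferase luminescence following a 15 min substrate incubation at room temperature.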
# CHX counter: Cycloheximide Counterscreen for Small Molecule Inhibitors of Shiga Toxin | AID 2314, 2010 | max response, % | cell reporter, cycloheximide protein synthesis inhibition counterscreen | hit rate 12% among 300,000; in the data active = max response mostly above about 13%, no sharp cut-off; inactive = mostly below about 14%; also: read at 38.3 µM for the half of the compounds with a filed dose; 0% is about no effect
# Lassa entry inh: qHTS for Inhibitors of binding or entry into cells for Lassa Virus; Lassa virus pseudotype entry inhibition, cell reporter; Potency, µM (series often up to 37.9 µM), without a hit: at the highest dose activity change, negative = inhibition, actives largely listed as inhibitors; hit rate 1.2% among 300,000; calls by dose curve; tested in HEK293 cells; also: potency is read from the fitted curve at half-maximal effect; % is scaled to controls: 0 for no effect and ±100 for the full control effect; nearly all actives have a fitted effect of over 50% in size
# Shiga inhibitor: A qHTS for Small Molecule Inhibitors of Shiga Toxin; Vero cells, Shiga toxin protein synthesis inhibition reporter; inhibition, % at 38.7 µM; hit rate 9.2% among 290,000; AID 2315, 2010; in the data active = inhibition mostly above about 28%, no sharp cut-off; inactive = mostly below about 43%; also: 0% is about no effect
# Active calls of the source: *; ? = inconclusive; . = no result given; + = active, no number; ! = repeats disagree; [ ] = another dose, or the depositor's remark.
SMILES,Marburg entry inh,FMDV inh,HCV inhibitor,CHX counter,Lassa entry inh,Shiga inhibitor
CC(=O)c1ccc(-c2nnc(CCC(=O)N3CCCC(C(=O)CC(C)C)C3)o2)s1 (centres undefined),.,31.4%,-1.9%,34.4*,.,79.5*
Cc1nc(-c2ccc(C(=O)O)cc2)cs1,17.8%,32.8%,18.2%,1.2,3.0%,15.3
CC(=O)c1cn(CC(=O)NCCc2c[nH]c3ccccc23)c2ccccc12,.,?,10µM*,-0.5,.,13.3
Cc1ccc(OCCCCCCN2CCNCC2)cc1,14.1µM*,4.8%,?,.,5.2%,.
O=C(Nc1nc(-c2ccccn2)cs1)C1COc2ccccc2O1 (centres undefined),.,-18.3%,35.5µM*,10.3,.,10.8
NC[C@@H]1O[C@H](C23CC4CC(CC(C4)C2)C3)Cc2c1ccc(O)c2O,13µM*,39.8µM*!,6.4%,-4.8,18.3µM*,13.6
COCc1cc(N2CCOCC2)nc(-c2ccccc2)n1,10µM*,-21.8%,?,0.6,9.2%,21.1
O=C(NCC(=O)N1CCCCC1)c1ccc(Br)o1,40.3%,22.7%,24.6%,1.3,2.2%,-22.3
CCCc1ccc(OCc2ccc(C(=O)N3CCN(c4ccccn4)CC3)o2)c(OC)c1,23.1µM*,?,?,35.8*,32.5%[14.3 µM],27.8
Cc1ccc(Nc2nnc(SCC3CCCCO3)s2)cc1 (centres undefined),29.5%,15.4%,1.1%,40.6*,-19.0%,54.2*
CN1CCN(C(c2ccc(C(F)(F)F)cc2)c2cc(Cl)c3cccnc3c2O)CC1 (centres undefined),.,.,.,-2.9,.,12.3
O=C(NCCc1ccc(Cl)cc1)c1ccc2c(c1)N(Cc1ccccc1)CCS2,10.6%[46.1 µM],-10.6%,.,.,3.4%[46.1 µM],.
O=C1CCCC/C1=C/Nc1ccc2c(c1)OCO2,2.8%,32.5%,-0.3%,30.5*,1.2%,109.4*
CCc1ccc(NC(=O)CSc2nc(=O)n(CCN(C)C)c3c2CCCC3)cc1,12.6µM*,35.0%,?,.,?,.
COc1ccc(NC(=O)Nc2ccc3nonc3c2)cc1,?,7.3%,0.6%,34.2*,2.0%,66.5*
COC(=O)c1c(NC(=O)/C(C#N)=C/c2ccc(OC)cc2)sc2c1C(C(=O)OC)CC2 (centres undefined),.,-16.8%,.,.,23.5%[46.1 µM],.
O=C(Nc1ccc(Cl)cc1)Nn1cnc2ccccc2c1=O,1.2%[46.1 µM],10.7%,7.5%,24.2*,5.2%,47.8*
COc1cc(Cl)c(CN2CCCC(CO)(Cc3ccccc3F)C2)cc1OC (centres undefined),2.82µM*,-18.8%,-15.6%,-2.0,?,-5.5
COc1ccc(CCNC(=O)c2cc(-c3cc(C)cc(C)c3O)n[nH]2)cc1OC,.,-22.4%,?,1.7,.,10.5
CCCCCc1c(-c2ccc(OC)cc2)ncn1CCc1ccccc1OC,.,22.4µM*,.,.,.,.
Cn1cccc1/C=C1\Cc2ccccc2C1=O,.,55.9%,?,41.5*,.,+
CCCCN(C(=O)Cc1ccc(S(=O)(=O)N2CCOCC2)s1)c1c(N)n(CCCC)c(=O)[nH]c1=O,25.8%,-21.6%,?,.,7.3%,.
Cc1ccc(C)c(Cn2c(=O)n(-c3ccc(F)cc3)c(=O)c3sc4ccccc4c32)c1,-11.6%[46.1 µM],-11.2%,.,.,-7.9%[46.1 µM],.
Cc1ccc(-n2[nH]c(C)c(C=NC34CN5CN(CN(C5)C3)C4)c2=O)cc1C,12.6%,-4.4%,4.6%,19.0,-14.7%,7.9
CCN(CC(=O)NCc1cccs1)C(=O)c1cccc(S(=O)(=O)Nc2ccccc2Cl)c1,?,9.1%,-4.4%,.,-2.6%,.
SMILES,Marburg entry inh,FMDV inh,HCV inhibitor,CHX counter,Lassa entry inh,Shiga inhibitor
c1ccc(Cn2ncc3c(N4CCN(c5ccccc5)CC4)ncnc32)cc1,.,22.4µM*,.,.,.,.
CCCCCCCCOc1ccc(C2CC(=O)NC2=O)cc1 (centres undefined),.,-7.1%,25.0%,-3.0,.,-3.9
Cc1cc(C)cc(NC(=O)C2CC3CCC2C3)c1 (centres undefined),.,21.0%,-0.3%,0.7,.,-5.3
CCn1c(SCC(=O)c2ccc(O)c(O)c2)nnc1-c1ccccc1OC,1.8%,-8.5%,-12.9%,-1.9,7.3%,8.1
COc1ccc(C(=O)NNS(=O)(=O)c2ccccc2)cc1,?,36.3%,18.9%,17.1*,1.4%,55.2
CC(/C=C/c1ccco1)=N/NC(=O)c1ccccc1Cl,?,41.7%,9.3%,25.6*,4.5%,24.1
CCn1c(CNS(=O)(=O)c2ccc(Br)cc2)n[nH]c1=S,.,6.0%,10.7%,-2.5,.,3.5
COc1ccccc1CNC(=O)c1ccc(-c2nc(CS(=O)c3ccccc3)c(C)o2)cc1 (centres undefined),.,0.0%,.,.,-20.2%[46.1 µM],.
COc1ccc(C(=O)Nc2cnc3ccccn3c2=O)cc1,.,56.8%,-3.3%,45.7*,27.2%[46.1 µM],96.9*
C[S+](=O)([O-])c1sc(C(=O)NC(=S)NC2CCC(OC(F)(F)F)CC2)c2c1C=CCC2 (centres undefined),-2.0%[46.1 µM],.,.,.,.,.
O=C(COC(=O)CNC(=O)C1CCCCC1)Nc1ccc2ccccc2c1,24.3%,32.0%,12.9%,16.5,15.3%,16.7
CC(C)(C)c1ccc(C(=O)Nc2cccc(-n3cnnn3)c2)cc1,.,10.0%,?,24.3*,.,34.1*
COc1ccc2[nH]cc(C(=O)CN3CC(C)CC(C)C3)c2c1 (centres undefined),?,5.9%,-10.6%,-2.9,8.6%,6.6
CCOc1ccc(CCNC(=O)Cn2c(-c3cccs3)cc3cc(F)ccc32)cc1OCC,?,-42.4%,.,.,11.2µM*,.
Nc1nc2ccc(C(=O)Nc3ccc(N4CCOCC4)cc3)cc2s1,?,-6.1%,?,.,6.2%,.
CC(=O)NC(N(C#N)c1nc(Cl)nc(N(C)C)n1)C(Cl)(Cl)Cl (centres undefined),-3.8%,-13.1%,0.1%,0.3,6.3%,3.9
Cc1c(C(=O)NCC(C)(C)N2CCOCC2)oc2ccccc12,.,-1.9%,28.8%,.,.,.
O=C(Cc1ccc(Cl)cc1)N1CCOCC1,1.7%,8.2%,14.2%,-3.0,?,-6.7
Cc1ccc(C)c(NC(=O)C2CC3CCC2C3)c1 (centres undefined),.,43.9%,0.0%,14.1*,.,22.7
Cn1nnc2cc(C(=O)NC3CC3)ccc21,1.7%,-15.7%,17.4%,6.2,-1.7%,10.3
O=C(CS(=O)(=O)c1ccccc1)Nc1ccc(S(=O)(=O)Nc2ncccn2)cc1,11.4%[46.1 µM],1.1%,12.2%,-0.8,2.6%,-14.2
CCCN1C(=O)/C(=C/c2ccc(N3CCOCC3)cc2)NC1=S,.,-15.6%,-20.5%,12.3,.,31.9

# Source: PubChem BioAssay
